Tg IFNy HTS = blocks Toxoplasma gondii growth in the presence of IFN-gamma. Toxoplasma gondii growth in IFN-gamma-treated host cells; active compounds read low. 3.8% of 69,000 active. activity change, negative = inhibition, % (no concentration beside the values). AID 1259416; in the data active = activity change below about -70%, passing the limit was not always enough;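 note: host cells are HeLa cells infected with Toxoplasma gondii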
Of the large screens only hits and unclear results are named; the others gave an inactive call; ! = not confirmed by another sample. Only a selection was taken, and hits are over-represented in it overall.

CCCCOc1ccc(CNC(=O)c2ccc(-c3nc(CN4CCc5ccccc54)c(C)o3)cc2)cc1	Tg IFNy HTS -94
CC(=O)N1CCN(CC2CC2)CC2(CC(=O)N(C)C2)C1 (centres undefined)	none
O=C(Nc1ccncc1)C12CC3CC(CC(C3)C1)C2	none
Cc1ccc(S(=O)(=O)NCCC(c2ccccc2)c2ccco2)cc1 (centres undefined)	none
O=C(c1cncc(-c2ccnc3[nH]ccc23)n1)N1CCCCC1	none
CC(=O)Oc1cccc(-c2csc(-n3nc(C(F)(F)F)cc3-c3ccc(Cl)cc3)n2)c1	Tg IFNy HTS -93
COc1ccc(NC(=O)N2C[C@@H]3N[C@H](C2)C3c2ccc(-c3ccncc3)cc2)cc1 (some centres undefined)	none
NC(=O)c1csc(-c2ccc(F)cc2F)n1	Tg IFNy HTS -107
CC1=C(C(=O)Nc2ccc(Cl)cc2)C2(CCN(Cc3ccccc3)CC2)OC1=O	none
CCOC(=O)c1ccc2[nH]c(C)c(CCC(C)=O)c(=O)c2c1	none
CN(C)C(=O)N1CCC2(C1)CN(c1cnn(C)c1)C(=O)CN2C (centres undefined)	none
CC(=O)N1C(=O)/C(=N\N2C(=O)c3ccccc3C2=O)c2cc(C)c(Br)cc21	none
O=C1c2cccc(O)c2C(=O)c2c(O)cccc21	none
Cn1ccc2cc3c(cc21)CCN3C(=O)Nc1cccnc1	none
COc1cc([C@@H]2c3cc4c(cc3[C@H](O)[C@H]3COC(=O)[C@H]23)OCO4)cc(OC)c1OC	Tg IFNy HTS -76!
C=CCNC(=O)c1ccc(-c2cccc([N+](=O)[O-])c2)o1	none
O=C(c1ccccn1)N1CC[C@@H]2[C@H]1c1cc(C#Cc3cccnc3)ccc1N[C@@H]2CO	none
Cc1oc(-c2ccc(C(=O)NCCCc3ccccc3)cc2)nc1CN1CCc2ccccc21	none
C/C=C/c1ccc(C2[C@@H]3CN(C(=O)Nc4ccccc4F)C[C@H]2N3)cc1 (some centres undefined)	none
CO[C@H]1CN(C)C(=O)c2ccc(NC(=O)c3ccno3)cc2OC[C@@H](C)N(S(C)(=O)=O)C[C@@H]1C	none
COc1ccc(C2Sc3ccccc3N(CCN(C)C)C(=O)C2OC(C)=O)cc1 (centres undefined)	none
Cc1nc(C(F)(F)F)ccc1C(=O)NC1CCCN(Cc2cnn(C)c2C)CC1 (centres undefined)	none
CCCN1C(=O)C2(NCCc3c2[nH]c2ccc(OC)cc32)c2cc(Br)ccc21 (centres undefined)	none
CC1=C(C(=O)NCc2cccs2)C2(CCN(S(C)(=O)=O)CC2)OC1=O	none
COc1cc2nccc(Oc3ccc(NC(=O)Nc4cc(C)on4)c(Cl)c3)c2cc1OC	Tg IFNy HTS -81
COc1cc(OC)c2ccc(=O)oc2c1	none
CC1(c2ccccc2)OC(C(=O)O)=CC1=O (centres undefined)	none
CO[C@@H]1CN(C)C(=O)c2cc(NC(=O)Cc3ccccc3)ccc2OC[C@H](C)N(C(=O)c2ccccc2F)C[C@H]1C	none
CCN1C(=O)CCc2cc(NS(=O)(=O)c3ccccc3Cl)ccc21	none
Cc1ccc(Cl)cc1NC(=O)Cn1c(=O)cc(C(=O)N2CCOCC2)c2ccccc21	none
CCOC(=O)c1c(C)n(C)c2ccc(OCC)cc12	none
Cc1ccsc1C(=O)N1CCC2(CC1)COCCN(c1ncccn1)C2	none
O=C(c1cnc[nH]1)N1CCC2(CC(=O)N(c3ccccc3)C2)C1 (centres undefined)	none
CCC(=O)Nc1cccc(OCC(=O)NC(C)c2ccc(C)cc2C)c1 (centres undefined)	none
CCc1cc(C(F)(F)F)c2c(C3CCN(C(=O)c4cc(C(C)C)[nH]n4)CC3)noc2n1	Tg IFNy HTS -76
O=C(CCc1nc2ccc(Cl)cc2[nH]1)NCCc1nc(-c2ccccc2)cs1	none
Cc1cnc(CNC(=O)c2cc(-c3ccccc3Cl)oc2C)cn1	none
O=C(Nc1cccc(C(F)(F)F)c1)Nc1csc(Cc2ccsc2)n1	Tg IFNy HTS -93
O=C(NC1CCCCC1)N1C[C@@H]2N[C@H](C1)C2c1ccc(-c2ccc(F)cc2)cc1 (some centres undefined)	Tg IFNy HTS -77!
COc1cccc(CCc2ccccc2OCC(CN(C)C)OC(=O)CCC(=O)O)c1 (centres undefined)	none
C[C@]12CCC(=O)C=C1[C@@H]1C[C@@H]1[C@H]1[C@@H]3[C@@H]4C[C@@H]4[C@@]4(CCC(=O)O4)[C@@]3(C)CC[C@@H]12	Tg IFNy HTS -85
CCOc1cccc(C2c3[nH]c4ccccc4c3CCN2C(=O)CCc2ccccc2)c1 (centres undefined)	none
C[C@H](CO)N1C[C@H](C)[C@@H](CN(C)S(=O)(=O)c2cn(C)cn2)OCc2cnnn2CCCC1=O	none
COc1ccccc1CC(C)NC(=O)c1cnc(N(C)C)nc1 (centres undefined)	none
Cc1nccc([C@H]2C[C@H]3CCN(C(=O)c4cnoc4C)C[C@@H]3O2)n1	none
CCOc1ccc(C(=O)N2CCN(S(=O)(=O)c3cc4c5c(c3)CCC(=O)N5CCC4)CC2)cc1	none
COc1cccc(NC(=O)Nc2ccc3c(c2)C(=O)N(C)C[C@H](OC)[C@H](C)CN[C@H](C)CO3)c1	none
C[C@@H]1CCCCO[C@H](CN(C)C(=O)c2ccncc2)[C@@H](C)CN([C@H](C)CO)C(=O)c2cc(NS(=O)(=O)c3cccs3)ccc2O1	none
CO[C@@H]1CC[C@@H]2CCOc3c(C#N)cccc3C(=O)N(C)CCCC(=O)N(C)C[C@H]1O2	none
NC(=O)CN1CCOCCOCCN(CC(N)=O)CCOCC1	Tg IFNy HTS -70.5
COc1ccc(OC)c(NC(=O)c2nnn(Cc3nc(-c4ccccc4C)oc3C)c2C)c1	none
CCN1C(=O)N(Cc2cccc(OC)c2)C(=O)C12CCN(Cc1ccc(N3CCCC3)cc1)CC2	none
O=c1cc(O)c2c(=O)n3c4c(cccc4c2o1)CCC3	none
CCCCCC1CCC(c2ccc(-c3ccc(CCC)cn3)cc2)CC1 (centres undefined)	none
CCOCc1nnc2n1CCN(Cc1cnn(C)c1)C2	none
O=C(Nc1cc(C(F)(F)F)cc(C(F)(F)F)c1)NC1CCc2ccccc2O1 (centres undefined)	Tg IFNy HTS -82
O=C1C[C@H]2CC[C@@H](CN1)N2C(=O)CCc1ccc2c(c1)OCO2	none
CCCNC(=O)Nc1ccc2c(c1)OC[C@@H](C)N(Cc1cncnc1)C[C@H](C)[C@H](OC)CN(C)C2=O	none
CCOC(=O)C1c2ccccc2Oc2ccccc21	none
CCCN1C(=O)C2(NCCc3c2[nH]c2ccccc32)c2ccccc21 (centres undefined)	none
Cn1c(Cc2nnn(Cc3ccc(Cl)cc3Cl)n2)nnc1SCC(N)=O	none
Cc1ccc(N2CC3(CCN(C(=O)Nc4ccc(F)cc4)C3)CC2=O)cc1 (centres undefined)	none
CCN1c2cc(C)ccc2-n2cccc2C12CCN(C(=O)Nc1ccc(C)c(F)c1)CC2	none
Cc1cccc(-c2[nH]c(C(C)(C)C)nc2-c2ccc3c(c2)OCO3)n1	Tg IFNy HTS -83.0
CO[C@H]1CN(C(=O)c2ccc3c(c2)OCO3)[C@H]2COC[C@@H]12	none
CCC(CN1CCOCC1)NC(=O)Cc1csc2ccc(C)cc12 (centres undefined)	none
CN1C(=O)c2cc(NC(=O)c3cccc(Cl)c3)ccc2OC[C@H]2O[C@H](CC(=O)NC3CCCCC3)CC[C@@H]21	none
CC(C)NC(=O)N1[C@@H]2CNc3ccccc3[C@@H]2[C@@H]1CO	none
COc1cccc(-c2ccc3n(c2=O)C[C@H]2[C@H](CO)[C@@H](C(=O)NC4Cc5ccccc5C4)N[C@@H]32)c1	none
CCOC(=O)c1nc(N2CCN(c3ccccn3)CC2)c2ccccc2n1	none
Cc1ccc(C(=O)N2CCC3(CC2)Nc2cccnc2NC3=NC2CCCC2)cc1F	none
O=C(CN1C(=O)CCc2cc(S(=O)(=O)N3CCCC3)ccc21)Nc1cccc(Cl)c1	Tg IFNy HTS -102.6
O=C(CSc1nc2ccccc2o1)Nc1nnc(SCc2ccccc2)s1	none
